# Bioassay records from PubChem.
# A selection: hits, their analogues and other compounds. The true share with any hit is near 4.2%.
# NALP1 inh – NALP1 inflammasome inhibitors in reconstituted yeast, colorimetric, S. cerevisiae, triplicate retest. S. cerevisiae NALP1/ASC/caspase-1 growth, X-gal OD620, 72 h. inhibition, % at 10 µM. actives 0.61% (n = 280,000). AID 2071, 2009; in the data active means inhibition mostly above about 24%, no sharp cut-off; inactive means mostly below about 32%
# tim23-1 inh – growth inhibitors of tim23-1 mutant yeast, primary screen, luminescence, uHTS; actives 1.3% (n = 330,000); inhibition, % at 20 µM; S. cerevisiae tim23-1 growth, BacTiter-Glo luminescence, 24 h;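 active means growth inhibition of the mutant yeast at or above 50%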;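 further: temperature-sensitive mutant grown at 25 °C; plate controls were DMSO-treated mutant yeast for no effect and medium wells lacking yeast for full effect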
# tim10-1 inh – growth inhibitors of tim10-1 mutant yeast, primary screen, luminescence, uHTS; inhibition, % at 20 µM; S. cerevisiae tim10-1 ts strain growth, BacTiter-Glo, 24 h; actives 2.2% (n = 330,000);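 active means inhibition of at least 40%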;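 further: mutant grown at 25 °C; 0% = DMSO wells with yeast and 100% = wells holding no yeast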
# NALP3 yeast inh – NALP3 inflammasome inhibitors in reconstituted yeast, primary screen, luminescence, uHTS | Yeast reconstituted NLRP3/ASC/caspase-1, beta-gal luminescence, 24 h | inhibition, % at 10 µM | actives 0.39% (n = 330,000) | AID 2825, 2010;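 active means inhibition of 50% or more; inactive means inhibition below 50%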;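 further: plate controls were induced DMSO wells for no effect and uninduced yeast grown without galactose for full effect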
# V-ATPase pH – regulators of yeast V-ATPase proton pumping, primary screen, pHLuorin cytosolic pH fluorescence | AID 504577, 2011 | response, % at 10 µM | S. cerevisiae | actives 0.37% (n = 350,000); in the data active means response mostly above about 7.3%, no sharp cut-off; inactive means mostly below about 5.4%; further: actives read high
# TIM10 inh – growth inhibitors of isogenic TIM10 control yeast, primary screen, counter-screen for tim10-1 yeast inhibitor project, luminescence, uHTS; inhibition, % at 10 µM; S. cerevisiae TIM10 strain growth, BacTiter-Glo luminescence, 24 h; actives 1.4% (n = 330,000);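 active means inhibition of 40% or more at the single tested concentration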;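 further: wild-type TIM10 isogenic control strain grown at permissive 25 °C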
# tim10-1 conf – growth inhibitors of tim10-1 mutant yeast, confirmation, single concentration, luminescence, S. cerevisiae; S. cerevisiae tim10-1 ts strain growth, BacTiter-Glo, 24 h; inhibition, % at 20 µM; shares compounds with tim10-1 inh; actives 56% (n = 7,400);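 active means inhibition of yeast growth at or above a set limit in either of two repeat tests at 20 µM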;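 further: tim10-1 mutant grown at permissive 25 °C to find synthetic lethal compounds; 0% = DMSO yeast wells and 100% = medium wells without yeast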
# Numbers without * were called inactive; . = no result given.
SMILES,NALP1 inh,tim23-1 inh,tim10-1 inh,NALP3 yeast inh,V-ATPase pH,TIM10 inh,tim10-1 conf
CC(C)n1c(N)c(C#N)c2ccc([N+](=O)[O-])cc2c1=O,5,2,8,11,0,-16,.
COc1ccc(-n2cnnc2SCC(=O)c2cc(C)n(Cc3cccs3)c2C)cc1,8,21,44*,6,-1,25,23
COc1ccc(C2CC(=O)n3nc(C45CC6CC(CC(C6)C4)C5)nc3S2)cc1OC (centres undefined),28,.,.,.,0,.,.
COc1ccc(Cl)cc1NC(=S)NCc1ccco1,-12,35,55*,2,0,20,36*
COc1ccc(C2CC(=O)c3cnc(Nc4cc(C)cc(C)c4)nc3C2)cc1 (centres undefined),9,30,46*,13,-3,36,27
Cc1ccc(C(C)C)c(Oc2nnnn2-c2ccccc2)c1,-24,27,-5,-91,-2,9,.
O=C(N/N=C/c1ccc2cccc(OCc3ccccc3)c2n1)c1ccc(Cl)cc1,8,0,9,22,1,17,.
CCOC(=O)c1ccc(N2C(=O)CC(C(=O)OC)=C2C)cc1,24,11,54*,10,0,-6,38*
C(=C\c1ccccc1)/CSc1nnc(-c2cnccn2)n1Cc1ccco1,23,29,3,9,7,8,.
Brc1ccccc1-c1nnc2sc(-c3ccc4c(c3)OCCO4)nn12,-2,42,49*,17,4,34,24
CCOc1ccc(NC(=O)/C=C/c2ccccc2)c([N+](=O)[O-])c1,46,7,11,25,-90,-7,.
Cc1nc(SCC(=O)N2CCN(c3ccccc3)CC2)c2oc3ccccc3c2n1,11,40,48*,43,-2,31,43*
Cc1ccc(N=CC2=C(O)CC(c3ccco3)CC2=O)cc1 (centres undefined),-2,15,35,3,4,-3,.
COc1ccc(C(=O)CCN2CCCCCC2)cc1,-19,27,39,11,3,12,.
O=C(c1cc2ccccc2cc1O)N1CCN(c2cccc(Cl)c2)CC1,.,47,47*,5,0,37,30*
COc1ccc(/C=N/NC(=O)c2ccccc2)cc1CN1CCN(c2ccc(F)cc2)CC1,13,16,14,16,-6,10,.
O=C1CC(=O)N(Cc2ccco2)C(=O)N1,33,3,16,-12,0,9,.
O=C(O)CN1C(=O)c2cccc3c(Br)ccc1c23,-7,-12,-13,7,2,-3,.
CC(C)(C)C1CCc2c(sc(NC(=O)CSc3ncn[nH]3)c2C#N)C1 (centres undefined),-65,38,40*,21,2,23,12
CCOc1c2c(nc3ccc(Cl)cc13)CCC2,5,35,41*,16,4,7,32*
CC(C)(C)OC(=O)NOCC(=O)N(CC(=O)c1ccccc1)Cc1ccccc1,.,19,19,-5,5,5,.
COc1ccc(S(=O)(=O)Cc2ccc(C(=O)N3CCN(c4ccc(Cl)cc4)CC3)o2)cc1,-2,35,46*,6,2,25,18
N/C(=N\OC(=O)CCCOc1ccccc1)c1ccncc1,15,13,11,6,2,-3,.
CC(C)N(C(=O)CSc1nc2ccccc2n1-c1ccccc1)C(C)C,14,33,45*,3,1,28,28
CCN(CC)C(=O)c1ccc(COc2ccccc2Cl)cc1,0,7,42*,22,-4,20,30
SMILES,NALP1 inh,tim23-1 inh,tim10-1 inh,NALP3 yeast inh,V-ATPase pH,TIM10 inh,tim10-1 conf
CN(C)c1cccc(C(=O)Nc2cccc(F)c2)c1,9,32,11,31,1,22,.
Cc1ccccc1CNC(=O)c1ccc(Cl)c([N+](=O)[O-])c1,29,45,43*,39,0,-1,22
COc1ccc(C(C(=O)NC2CCCC2)N(CC2CCCO2)C(=O)Cc2cccs2)cc1OC (centres undefined),-11,4,16,7,-4,19,.
O=C(N/N=C/c1c[nH]c2ccccc12)c1sc2ccccc2c1Cl,8,39,-24,27,1,25,.
O=S(=O)(NCc1ccccc1)c1ccc2c(c1)OCCO2,32,5,32,23,1,34,.
C/C(=N/Nc1nc(C)cc(-c2ccccc2)n1)c1ccco1,3,28,41*,21,-1,35,24
Clc1cccc(C2Nc3cccc4cccc(c34)N2)c1Cl,20,48,42*,26,-7,26,58*
Cn1c(SCC(=O)NC2CCCCC2)nc2c(c1=O)SCC2,.,.,.,.,1,.,.
Cc1nn(-c2ccccc2)c2c1C(O)n1c(nc3ccccc31)S2 (centres undefined),29,38,41*,14,0,25,-5
COc1ccc2cc(C)c3nnc(SCc4cccnc4)n3c2c1,10,29,41*,20,-5,28,34*
CCOc1ccccc1N1CCN(C(=O)Nc2ccc(F)c(Cl)c2)CC1,43,47,48*,30,3,37,40*
Cc1ccnc(SC2CC(=O)N(c3ccc(Br)cc3)C2=O)n1 (centres undefined),14,8,7,15,-1,1,.
Cc1cccc(C(=O)Nc2ccccc2C(=O)OCC(=O)Nc2ccc(C#N)cc2)c1,27,20,43*,8,-1,38,11
Fc1ccc(N/N=C/c2ccncc2)c(F)c1,26,17,-11,19,-2,8,.
CN1CCN(C(c2ccccn2)c2cc(Cl)c3cccnc3c2O)CC1 (centres undefined),14,34,-23,37,0,-38,.
COc1ccc(CNS(=O)(=O)c2ccc3c(c2)NC(=O)CS3)cc1,14,11,10,12,-2,9,.
COc1ccccc1-n1cnc2cc(NCc3ccccc3O)ccc21,0,21,7,11,-1,12,.
O=C(c1ccc(-c2cccc([N+](=O)[O-])c2)o1)N1CCN(c2ccc([N+](=O)[O-])cc2)CC1,.,27,22,21,-4,5,.
O=[N+]([O-])c1c(-c2cn[nH]c2)n[nH]c1-c1cn[nH]c1,.,-2,7,-11,-3,-14,.
